# CD40 NFkB inh = CD40 pathway inhibition in BL2 cells. BL2 NF-kB luciferase reporter, CD40L-induced, 4 h. inhibition, % at 10 µM. 0.94% of 83,000 active;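 active means mean inhibition of at least 50% with a set share of replicates also reaching that level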;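 further: 0% = neutral control wells and 100% = IKK inhibitor VII at 50 µM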
# The depositor's hits bear a star; [ ] = dose if it differs, or a comment. Only a selection was taken, and hits are over-represented in it overall.
SMILES,CD40 NFkB inh
COc1ccc(N2CCN(C(=O)COc3cccc4ccccc34)CC2)cc1,-6.1
COc1ccc(S(=O)(=O)N(C)CC(=O)Nc2ccc3c(c2)OCCO3)cc1,22.4
COc1ccc(N2CCN(C(=O)Cn3c(=O)[nH]c4ccccc4c3=O)CC2)cc1,28.8*
Cc1c(C(=O)NCC2CCCO2)oc2ccc(S(=O)(=O)N3CCCCC3)cc12 (stereo not given),14.3
CCCn1c(N2CCN(Cc3ccc(Cl)cc3)CC2)nc2ccccc21,23.8
COCCn1c(C)cc(C(=O)COC(=O)c2ccc(Br)o2)c1C,48.4*
C[C@@H]1CN([C@H](C)CO)C(=O)c2c(c3ccccc3n2C)-c2ccccc2CO[C@@H]1CN(C)Cc1ccc(C(F)(F)F)cc1,5.7
CN1CCc2c(C#N)c(N3CCCCC3)nc(NCc3ccccc3)c2C1,35.0*
CC(=O)Cn1ncc(Br)c(Br)c1=O,99.5*
COc1cc(C(=O)Nc2ccc(C(=O)c3ccncc3)cc2)cc(OC)c1OC,-2.4
C[C@@H]1CN(C)C(=O)c2cc(N)ccc2O[C@H]1CN(C)C,-2.3
CN(Cc1ccccc1F)c1nc(-c2cccs2)nc2ccccc12,2.3
COc1ccccc1C(=O)COC(=O)c1cccs1,-58.4
C[C@@H]1CN([C@H](C)CO)C(=O)c2cc(NC(=O)CCC(F)(F)F)ccc2O[C@H]1CN(C)Cc1ccc(Oc2ccccc2)cc1,-4.1
COC(=O)CCC(=O)Nc1cccc(Cl)c1,10.7
Oc1ccc2ccccc2c1CNc1ccccc1,-4.4
Cc1cc(C)c[n+](CC(=O)c2ccc(NC(=O)c3ccccc3)cc2)c1,-5.4
O=C(Nc1ccccc1)N1CC(=O)N2[C@H](CO)[C@@H](c3ccc(C#CC4CCCCC4)cc3)[C@H]2C1,54.1*[25 µM]
O=C(Nc1ccc(NC(=O)c2cccnc2)cc1)c1ccccc1,5.3
Cc1ccc2nc(C(F)(F)F)c(C#N)c(N)c2c1,107.8*
Cc1nc(N2CCN(C(=O)c3ccco3)CC2)c(C#N)c2c1CCCC2,-7.3
CN(C)Cc1cn(CC[C@H]2CC[C@H](NC(=O)Cc3cccnc3)[C@H](CO)O2)nn1,-6.3[25 µM]
C=CC(=O)N1C/C(=C/c2ccc(F)cc2)C(=O)/C(=C\c2ccc(F)cc2)C1,67.6*
CN(c1ccc(C(=O)Nc2ccc3c(c2)OCO3)cc1)S(C)(=O)=O,-49.1
O=C(Nc1cccc(C(F)(F)F)c1)OCc1ccncc1,3.3
SMILES,CD40 NFkB inh
Cc1cccc(CN2CCN(C(=S)Nc3ccccc3)CC2)c1,-0.3
Cc1ccc(N2C(=O)c3cccc4c([N+](=O)[O-])ccc(c34)C2=O)c2cccnc12,2.0
Fc1ccccc1/C=C1\CCCC2=C1Nc1nnnn1C2c1ccccc1F (stereo not given),74.8*
CC(C)CC(=O)c1c[nH]c(C(=O)O)c1,4.9
COC(=O)c1ccc(CSc2nc3ccccc3c(=O)n2-c2ccccc2)o1,33.5
NC1=CC(=O)C(=O)c2ccccc21,-12.3
CN1c2ccc(-c3cccc(F)c3)cc2[C@H]2[C@H](CCN2C(=O)C2CC2)[C@H]1CO,52.8*
C[C@H](CO)N1C[C@H](C)[C@@H](CN(C)Cc2ccc(C(F)(F)F)cc2)Oc2ccc(NS(=O)(=O)c3ccc(Cl)cc3)cc2CC1=O,52.3*
CC(=O)Nc1ccc(Br)c(Cl)c1,3.0
Cc1cc2c(=O)oc(-c3ccc(F)cc3)nc2s1,-25.3
Clc1nc(CN2CCCCC2)nc2sc3c(c12)CCCC3,55.2*
O=C(CC1CC1)N1[C@@H](CO)[C@@H](c2ccccc2)C12CN(Cc1ccccc1)C2,4.8[25 µM]
CSc1nnc(NC(=O)c2nc(S(=O)(=O)Cc3ccccc3)ncc2Cl)s1,102.3*
Cc1cc(C(=O)COC(=O)c2ccc(Cl)c(S(N)(=O)=O)c2)c(C)n1CC1CCCO1 (stereo not given),18.2
C[C@H](CO)N1C[C@H](C)[C@@H](CN(C)Cc2ccc(Oc3ccccc3)cc2)Oc2c(NC(=O)c3ccncc3)cccc2C1=O,34.2
O=C1C[C@H](c2ccccc2)C(=O)N[C@@H](c2ccccc2)C/C=C\C[C@@H](c2ccccc2)N1,59.9*[25 µM]
Cc1onc(-c2ccccc2Cl)c1-c1nc(-c2ccccn2)no1,5.6
O=C1C(=C(I)I)c2ccccc2-c2ccccc21,106.0*
COCC#Cc1ccc([C@@H]2[C@H](CO)N3C(=O)CN(C(=O)C4CCCCC4)C[C@@H]23)cc1,-24.3[25 µM]
COCC#Cc1ccc([C@H]2[C@H](CO)N3C(=O)CN(C(=O)C4CCCCC4)C[C@@H]23)cc1,1.2[25 µM]
CN1c2ccc(-c3cccc(F)c3)cc2[C@@H]2[C@@H](CCN2C(=O)C2CC2)[C@H]1CO,-97.1
C[C@H]1CN([C@@H](C)CO)S(=O)(=O)c2ccc(C#Cc3ccccc3F)cc2O[C@H]1CN(C)C(=O)Cc1cccnc1,-11.5[25 µM]
CC(=O)N1C(=O)N(C(C)=O)C2C1N(C(C)=O)C(=O)N2C(C)=O (stereo not given),0.4
C/C=C/c1ccc([C@@H]2[C@@H](CO)N(C(=O)CC)[C@@H]2CN(C)S(C)(=O)=O)cc1,4.2[25 µM]
Cn1c2ccccc2c2cc(C(=O)N3CCN(CCO)CC3)sc21,-21.7
SMILES,CD40 NFkB inh
CCNC(=O)COC(=O)c1[nH]c(C)c(C(=O)OC)c1C,-35.1
CCN(CC(=O)Nc1ccc(NC(C)=O)cc1)C(=O)C1CCCC1,0.7
Cc1cc(NC(=O)COC(=O)C2CCN(C(=O)c3ccc(Cl)cc3)CC2)no1,11.1
COc1ccc2[nH]c(=O)c(CN(C(=O)c3cccnc3)c3ccccc3)cc2c1,-6.6
O=C1NC2CCCCC2C(=O)N1OS(=O)(=O)c1ccccc1 (stereo not given),29.5
COc1cccc(NC(=O)N2CC(=O)N3[C@H](C2)[C@H](c2ccc(C#CCC4CCCC4)cc2)[C@@H]3CO)c1,12.9[25 µM]
CCN(C(=O)COC(=O)Cn1c(C)csc1=O)c1c(N)n(Cc2ccccc2)c(=O)[nH]c1=O,4.8
CN(CC(=O)Nc1ccccc1Br)C(=O)CNC(=O)c1ccc2c(c1)OCO2,-3.7
O=C1CNC[C@@H]2[C@H](c3ccc(C#Cc4cccnc4)cc3)[C@H](CO)N12,-15.7[25 µM]
O=C(CCn1c(=O)[nH]c2ccsc2c1=O)N1CCN(Cc2ccc3c(c2)OCO3)CC1,1.9
COc1ccc(CN(C)C[C@H]2Oc3ccc(NS(=O)(=O)c4ccc(Cl)cc4)cc3CC(=O)N([C@@H](C)CO)C[C@@H]2C)cc1,13.1
CC1(C)CC(NS(=O)(=O)c2cccc3ccccc23)CC(C)(C)N1,5.7
O=C(CC1CCCC1)NCCS(=O)(=O)N1CCN(c2ccccc2)CC1,8.8
Cc1ccccc1OCC(=O)Nc1ccc2c(c1)C(=O)c1ccccc1C2=O,-9.2
O=[N+]([O-])c1ccccc1C=CC=NN=Cc1ccccc1O,-85.8
O=C(N/N=C1\CCc2ccccc21)c1ccccc1O,24.8
COc1ccc(Nc2nc(-c3ccccc3)c3ccccc3n2)cc1,3.0
Cc1occc1-c1nc(-c2ccccn2)no1,-47.7
C[C@@H]1CN([C@H](C)CO)C(=O)Cc2cc(NS(C)(=O)=O)ccc2O[C@@H]1CN(C)Cc1ccc(C(=O)O)cc1,-1.3
O=C(O)c1cc2ccccc2c2c1C(=O)c1ccccc1-2,6.8

# Screens (PubChem BioAssay)
